# Test results: PubChem BioAssay (NCATS)
# Active and inactive are the calls of the source. Entries that show only a call come without a potency. Calls follow the shape of the dose curve; as a rule, active = well fitted curve in the direction sought with a large enough effect; inconclusive = small, poorly fitted or top-dose-only effect, or another doubt; inactive = no such curve, though single readings can be large or run the other way.
# Target: Luciferin 4-monooxygenase (Photinus pyralis) (UniProt P08659)
# Assay: Firefly luciferase counterscreen qHTS: Assay Interference Panel against the NCATS CANVASS Library (AID 1347363)
# Conditions: purified firefly luciferase, luminescence inhibition, 5 min; series mostly up to 57.5 µM
# In short: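 Luminescence inhibition readout: compounds (11-point qHTS) sat 15 min at room temperature with substrate mix (0.013 mM luciferin and ATP), then firefly luciferase was added and signal read 5 min later.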
# Luciferin 4-monooxygenase (Photinus pyralis), sequence (P08659 whole entry, looked up): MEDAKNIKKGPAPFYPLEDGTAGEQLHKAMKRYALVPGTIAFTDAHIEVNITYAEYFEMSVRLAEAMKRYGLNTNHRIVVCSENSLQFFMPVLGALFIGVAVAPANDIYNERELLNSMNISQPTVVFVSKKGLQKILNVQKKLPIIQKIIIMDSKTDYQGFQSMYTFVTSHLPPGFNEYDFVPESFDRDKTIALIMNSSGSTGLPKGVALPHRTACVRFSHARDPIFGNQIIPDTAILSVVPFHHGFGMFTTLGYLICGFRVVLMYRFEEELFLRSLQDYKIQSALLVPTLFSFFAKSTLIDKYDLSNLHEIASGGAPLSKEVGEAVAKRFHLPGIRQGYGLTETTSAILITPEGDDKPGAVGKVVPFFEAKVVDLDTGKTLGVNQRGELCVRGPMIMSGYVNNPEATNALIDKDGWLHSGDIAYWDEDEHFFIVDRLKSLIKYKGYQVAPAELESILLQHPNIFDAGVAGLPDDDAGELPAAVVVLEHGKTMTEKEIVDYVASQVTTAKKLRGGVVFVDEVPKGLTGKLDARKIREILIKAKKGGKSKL
row,Structure (SMILES),Potency
1,COc1cc(O)c(C(=O)[C@@H]2[C@H](CC=C(C)C)C(C)=CC[C@H]2c2ccccc2)c(O)c1,inactive
2,C=C(C)CC[C@H](Cc1c(O)cc(O)c2c1O[C@H](c1ccc(O)cc1)CC2=O)C(=C)C,inactive
3,COc1cc(/C=C/C(=O)OC[C@@H](Cc2ccc(O)c(OC)c2)[C@@H](COC(=O)/C=C/c2ccc(O)c(OC)c2)Cc2ccc(O)c(OC)c2)ccc1O,inactive
4,C=CC(CCCCC)C1C(=O)NC(=O)C1C(=O)C1C2C(C)CC(C(=O)O)CC2CC1(O)C(=O)/C=C/C (stereo not given),inactive
5,C[C@]12CCC[C@](C)(C(=O)O)[C@@H]1CC[C@@]1(C)c3cocc3CC[C@H]21,inactive
6,COc1c(O)cc2c(c1O)C(=O)c1c(coc1C)C2=O,inactive
7,CC(C)C[C@@H]1c2c(O)c(C=O)c(O)c(C=O)c2O[C@]2(C)C=C[C@@H](C(C)C)C[C@H]12,inactive
8,CO[C@H]1[C@@H](OC(=O)/C(C)=C\[C@@H]2O[C@@H]2[C@H]2O[C@H]2C)[C@H](O)[C@H](OCC23C[C@@H]4[C@H](C)CC[C@H]4C4(C=O)CC2C=C(C(C)C)C34C(=O)O)O[C@@H]1C (stereo not given in full),inactive
9,C/C=C/C1C=CC2CC(C)CC(C)C2C1C(=O)CC(=O)NC(CO)C/C=C/CCCCC (stereo not given),inactive
10,CC[C@H]1[C@H](C)[C@H](c2cc(OC)c(OC)cc2OC)[C@@H](C)[C@H](c2cc(OC)c(OC)cc2OC)[C@@]12C=C(OC)C(=O)C=C2OC,inactive
